The results in this text go back to PubChem BioAssay AID1789 (The Scripps Research Institute Molecular Screening Center, 2009).

Values joined by “and” are separate entries in the source; they are usually repeats but may differ in a detail not shown here. Identical values can stand only once. Out of some 290,000 compounds screened, about 2,700 (0.93%) were called active. Only a selection was taken, and actives are over-represented in it overall. Values without a mark were called inactive.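 The calls were made as follows: active = inhibition above the screen-wide mean plus 3 SD, computed separately per campaign (cut at about 16% in these data); inactive = the rest.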

In general, inhibition refers to the relative decrease from the control value, in per cent.

The test system of the test is Heat shock protein HSP 90 (rabbit reticulocyte lysate; luciferase refolding). Put plainly: inhibitors of HSP90 chaperone activity – cell lysate, luminescence, primary screen (AID 1789).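 Also: 0% = DMSO wells and 100% = 60 µM geldanamycin wells; inhibitors lower the luminescence because luciferase stays unfolded.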 The following applies: 3 h, at 5.6 µM, active compounds read high.
As for `O=C(NCCCN1CCCC1=O)C(=O)NCC1OCCN1S(=O)(=O)c1ccc(Br)cc1` (configuration not stated), the inhibition is -3.67%.

In the case of `Cn1c(=O)c2c(nc(CN3CCOCC3)n2Cc2ccccc2)n(C)c1=O`, the inhibition is 8.36%.

In the case of `NC(=NC(=O)c1ccccc1)N1CCOCC1`, the inhibition is -2.45%.

Turning to `CC(NCC(=O)Nc1cc(Cl)cc(Cl)c1)c1ccccc1` (configuration not stated), the inhibition is 10.2%.

`O=C(C1CCN(Cc2ccc(Cl)cc2)CC1)N1CCN(Cc2ccc3c(c2)OCO3)CC1`: the inhibition is 3.57%.

Take `CCCCOc1ccc(-c2nnc(-c3ccco3)o2)cc1`: the inhibition is -4.76%.

In the case of `Clc1ccc(-c2cc(-c3ccccn3)on2)c(Cl)c1`, the inhibition was 38.6% (active).

On to `COC(=O)c1sc(NC(=O)c2csc3c2CCCC3)nc1C`, for which the inhibition is 35.7% (active).

`CCCCNC(=O)C(=O)c1ccccc1NC(C)=O`: the inhibition was 4.09%.

Consider `Cc1sc2nc(COC(=O)C(NC(=O)c3ccc(Cl)cc3Cl)C(C)C)[nH]c(=O)c2c1C` (configuration not stated), for which the inhibition was -3.91%.

For `COc1cc(CNC2CCCC2)c(Br)cc1OCc1ccccc1`, the inhibition is -1.4%.

Regarding `Cc1cnc(NC(=O)c2ccccn2)s1`, the inhibition is 21% (active).

For the molecule `O=C(Cc1ccsc1)N1CCN(S(=O)(=O)c2cc(C(F)(F)F)cc(C(F)(F)F)c2)CC1`, the inhibition is -2.85%.

For the molecule `O=C(Cc1ccccc1)NNS(=O)(=O)c1ccc([N+](=O)[O-])cc1`, the inhibition is -2.29%.

For the molecule `O=C(OCc1ccc(-c2ccccc2)cc1)c1cccc(O)c1`, the inhibition was 18.4% (active).

Turning to `Cc1ccc2nc(-c3ccc(Br)cc3)cn2c1`, the inhibition was 75.1% (active).

Turning to `Cc1ccc(NC(=O)Cn2nc(C)c3ccccc3c2=O)c(C)c1`, the inhibition was -0.05%.

Turning to `CCc1ccc2oc(-c3ccc(N)cc3)nc2c1`, the inhibition was 26.4% (active).

As for `Cc1nc2ccc(C(=O)O)cc2[nH]1`, the inhibition was 31.3% (active).

For the molecule `COc1ccc(Cc2cc(-c3ccc(F)cc3)n[nH]c2=O)cc1`, the inhibition was -1.15%.

In the case of `COC(=O)c1ccccc1NC(=O)CSc1n[nH]c(-c2ccncc2)n1`, the inhibition is -0.92%.

For the molecule `COc1ccc(/C=N/NC(=O)c2ccc3c(c2)OCCO3)c(OC)c1`, the inhibition was 2.94%.

Turning to `Cc1ccc(NC(=O)C(=O)NCc2ccc(/C=N/NC(=O)c3c(C)nc4cc(C)ccn34)o2)cc1`, the inhibition was 0.35%.

As to `O=C(NC(=O)N1CCOCC1)c1ccccc1`, the inhibition is 0.55%.

Take `CCN(CC)CCN1C(=O)C(=O)/C(=C(/O)c2cnn(-c3ccccc3)c2C)C1c1cccs1` (configuration not stated): the inhibition is 33.3% (active).

`COC(=O)c1sc(NC(=S)NC(=O)c2ccc(C)cc2)nc1C`: the inhibition is 1.68%.

In the case of `O=C(O)CCC(=O)Nc1ccc(OCC2CCCO2)cc1` (configuration not stated), the inhibition is 1.1%.

For `O=c1c2ccccc2nc2n1C1(CCCCC1)Cc1ccccc1-2`, the inhibition was 4.03%.

Consider `CCC1(CC)NC(=O)N(Cc2nc3ccccc3s2)C1=O`, for which the inhibition was 1.16%.

With `O=C(Nn1cnc2ccccc2c1=O)c1ccccc1`, the inhibition is -3.95%.

As to `O=C(Nc1ccc2c(c1)OCCO2)C1CCCN(c2ncccn2)C1` (configuration not stated), the inhibition is 16.9% (active).

On to `O=C(Nc1ccccc1F)c1ccc2c(c1)OCO2`, for which the inhibition was 4.08%.

In the case of `Cc1ccc(C)c(OCc2cc(C(=O)N3CCN(c4cnccn4)CC3)no2)c1`, the inhibition is -6.08%.

For `Cc1ccc(-n2cc3ccc([N+](=O)[O-])cc3n2)cc1`, the inhibition is 9.46%.

As to `O=C(C1CCCN(S(=O)(=O)c2ccc([N+](=O)[O-])cc2)C1)N1CCCCC1` (configuration not stated), the inhibition was 6.54%.

As to `Cn1cc([N+](=O)[O-])c(C(=O)Nc2cnn(Cc3ccc(F)cc3)c2)n1`, the inhibition is -0.28%.

As to `COc1ccc(N=Nc2c(-c3ccc(OC)cc3)[nH]oc2=O)cc1`, the inhibition was 0.28%.

With `O=C(Nc1ccc(Cl)cc1)c1cccc(OC(=S)N2CCOCC2)c1`, the inhibition is -7.8%.

As for `S=c1[nH]nc(-c2ccco2)n1/N=C/c1ccccc1`, the inhibition was 1.32%.

On to `O=[N+]([O-])c1ccc(N=Cc2c(O)ccc3ccccc23)cc1`, for which the inhibition is 2.1%.

For `Cc1cnc(NC(=O)c2ccc(Cl)nc2)s1`, the inhibition was -0.28%.

With `Nc1ccccc1SC(C[N+](=O)[O-])c1ccccc1` (configuration not stated), the inhibition is -4.32%.

`CCOC(=O)CSc1nc2ccc(C)cc2n2cnnc12`: the inhibition was -0.11%.

As for `COc1cc(SC)ccc1C(=O)NCCOc1ccccc1Cl`, the inhibition is 3.08%.

Consider `COCC1CCN(C(=O)CCc2nnc(C3(c4ccc(Cl)cc4)CCC3)o2)C1` (configuration not stated), for which the inhibition is -3.96%.

With `O=C(CN(C(=O)c1nsc(Cl)c1Cl)c1cccc(F)c1)NC1CCCC1`, the inhibition was -2.72%.

In the case of `Cc1ccsc1C(=O)OCC(=O)c1cc(C)n(CC2CCCO2)c1C` (configuration not stated), the inhibition was 82.5% (active).

With `Cc1cc(=O)oc2cc(OC(C)C(=O)NCCc3ccc(S(N)(=O)=O)cc3)ccc12` (configuration not stated), the inhibition is -1.68%.

With `Cc1cccc(NC(=O)c2ccc(COc3ccccc3[N+](=O)[O-])o2)n1`, the inhibition was -1.06%.

Consider `COc1cc(SC)ccc1C(=O)Nc1cc(C)ccn1`, for which the inhibition is 12.1%.

Regarding `CC(C)C[C@H](NC(=O)C1CC(=O)N(c2ccc3c(c2)OCCO3)C1)C(=O)NC1CCCC1` (some centres not stated), the inhibition is -1.77%.

For the molecule `C=CCCC(=O)Nc1nc(C)c(-c2csc(Nc3ccc(Cl)cc3)n2)s1`, the inhibition is 6.06%.

With `Brc1ccc2nc(N3CCCC3)sc2c1`, the inhibition was 7.29%.

On to `Cc1c(CNCCc2ccccc2)c(C(=O)O)c(C)n1-c1ccccc1`, for which the inhibition is 1.5%.

Consider `COc1cc(OC)cc(C(=O)NCCSCc2ccc(Cl)cc2)c1`, for which the inhibition is 2.62%.

Regarding `CCCc1ccc(OCCNC(=O)c2ccco2)cc1`, the inhibition is -5.63%.

For `COc1ccc(Cl)cc1NC(=O)CN1CCN(C(=O)N2CCOCC2)CC1`, the inhibition is -1.78%.

As to `Cc1ccc2cc(/C=N/Nc3ccc(C(=O)O)cc3)c(Cl)nc2c1`, the inhibition was 1.97%.

As for `O=C(Cn1c[n+](CC(=O)c2ccc([N+](=O)[O-])cc2)cn1)c1ccc([N+](=O)[O-])cc1`, the inhibition was 17.4% (active) and 20.8% (active).

Take `O=C(O)c1ccc(N/N=C/c2ccc3ncccc3c2)cc1`: the inhibition is 16.2% (active).

As for `Cc1ccc(Nc2nc(-c3ccc(O)cc3O)cs2)nc1`, the inhibition was 28.1% (active).

Consider `COc1cc(C2C(C(=O)OCCC#N)=C(C)NC3=C2S(=O)(=O)c2ccccc23)cc(OC)c1OC` (configuration not stated), for which the inhibition was 3.37%.
